Reference: ChEMBL document CHEMBL4513146, “CO-ADD screening of Karazin Kharkiv National University (Ukraine) compounds”
Results with a measured potency or affinity are listed apart.

What was measured:
Klebsiella pneumoniae = conditions: Concentration 32 ug.mL-1;; ASSAY_TEST Inhibition of Bacterial Growth; detection method Absorption (OD600); MEDIA CAMHB; plate type 384well; NBS; CORNING #3640; time 18 hr
Candida albicans = conditions: Concentration 32 ug.mL-1; ASSAY_TEST Inhibition of Fungal Growth; detection method Absorption (OD530)
Cryptococcus neoformans = conditions: Concentration 32 ug.mL-1; ASSAY_TEST Inhibition of Fungal Growth; detection method Resazurin; Absorption (OD600-OD570); plate type 384well; NBS; CORNING #3640

Row | SMILES | Inhibition (Klebsiella pneumoniae) [%] | Inhibition (Candida albicans) [%] | Inhibition (Cryptococcus neoformans) [%]
1 | Cc1ccc(-c2cc3c4nn(CC(=O)Nc5ccccc5C)c(=O)n4ccn3n2)cc1C | 7.72 | 19.26 | -10.57
2 | O=C(Cn1nc2ccc(SCc3ccc(Cl)cc3)nn2c1=O)Nc1ccccc1 | 9.67 | 9.5 | -21.41
3 | Cc1ccc(-c2ccc3nn(Cc4nc(-c5ccc(OC(F)(F)F)cc5)no4)c(=O)n3n2)cc1 | -0.72 | 49.09 | -8.92
4 | Cc1ccc(CNC(=O)Cn2nc3c(N4CCN(c5ccccc5C)CC4)nccn3c2=O)cc1 | 0.81 | 26.17 | -8.71
5 | COc1ccc(CNC(=O)Cn2nc3c4cc(-c5ccc(OC)cc5)nn4ccn3c2=O)cc1 | 9.14 | -2.24 | -14.67
6 | O=C(Cn1nc2c(N3CCOCC3)nc3ccccc3n2c1=O)Nc1ccccc1Br | 11.27 | 1.17 | -27.52
7 | Cc1ccc(NC(=O)Cn2nc3ccc(SC(C)C)nn3c2=O)cc1F | 6.4 | 5.51 | -6.87
8 | Cc1ccc(N(CC(=O)OC(C)(C)C)S(=O)(=O)c2cccn3cnnc23)cc1 | 9.31 | 3.93 | -6.45
9 | Cc1nnc2ccc(S(=O)(=O)N(Cc3cccc(F)c3)c3ccc(Cl)cc3)cn12 | 10.33 | -0.68 | -10.1
10 | CCCN(C)c1nccn2c(=O)n(CC(=O)Nc3cccc(SC)c3)nc12 | 8.64 | 8.61 | -6.21
11 | COc1ccc(-c2cc3c4nnc(CCC(=O)NCc5cccs5)n4ccn3n2)cc1 | 6.72 | -0.32 | -11.02
12 | CSc1ccc(CNC(=O)Cn2nc3c(N4CCOCC4)nccn3c2=O)cc1 | 9.81 | 3.79 | -7.62
13 | CC(C)c1ccc(NC(=O)Cn2nc3c(SCc4ccccc4)nccn3c2=O)cc1 | 2.82 | 10.67 | -15.97
14 | Cc1ccccc1CSc1nnc2c(=O)n(-c3ccc(Br)cc3)ccn12 | 3.65 | 15.24 | -9.13
15 | COc1cccc(-n2ccn3c(SCC(=O)N4CCN(c5ccc(F)cc5)CC4)nnc3c2=O)c1 | 8.66 | 0.06 | -10.47
16 | Cc1cccc(N(C)C(=O)Cn2nc3cc(C)nc(Nc4ccc(F)c(C)c4)n3c2=O)c1 | 4.58 | 2.18 | -4.41
17 | Cc1cc2nn(CC(=O)Nc3ccc(F)c(F)c3)c(=O)n2c(Nc2ccc(F)c(C)c2)n1 | 10.55 | 1.57 | -7.1
18 | COc1cccc(NC(=O)Cn2nc3c(Oc4cccc(OC)c4)nccn3c2=O)c1 | 3.74 | 3.44 | -0.95
19 | Cc1cc2nn(CC(=O)Nc3cccc(C)c3C)c(=O)n2c(Nc2ccc(F)c(C)c2)n1 | 8.99 | 3.16 | -7.96
20 | CCOC(=O)C1CCN(c2nc3ccccc3n3c(=O)n(CC(=O)Nc4ccccc4F)nc23)CC1 | 4.78 | 13.18 | -20.01
21 | COC(=O)c1ccccc1NC(=O)Cn1nc2c(Oc3ccccc3)nccn2c1=O | 8.23 | 7 | -9.79
22 | COc1ccc(CN(c2ccc(F)cc2)S(=O)(=O)c2cccn3c(C)nnc23)cc1 | 13.21 | 1.16 | -6.38
23 | COc1ccc(-c2noc(Cn3nc4ccc(-c5ccccc5)nn4c3=O)n2)cc1OC | 11.35 | 4.81 | -11.77
24 | O=S(=O)(c1cccn2cnnc12)N(Cc1cccc(Cl)c1)c1cc(F)cc(F)c1 | 8.32 | 1.62 | -7.91
25 | COc1ccc(-c2cc3c4nnc(SCC(=O)N(C)c5ccccc5)n4ccn3n2)cc1 | 5.6 | 32.67 | -11.25
26 | O=C(Cn1nc2ccc(-c3ccccc3)nn2c1=O)Nc1cccc(Cl)c1 | 2.74 | 18.56 | -15.44
27 | Cc1ccc(-c2cc3c4nnc(CCC(=O)NCCCc5ccccc5)n4ccn3n2)cc1C | 12.56 | -0.09 | -29.9
28 | O=C(Cn1nc2ccc(Sc3cccc(F)c3)nn2c1=O)Nc1cccc(C(F)(F)F)c1 | 3.15 | 0.5 | -9.77
